FXIIa mix inh: inhibitors of human coagulation factor XIIa, pooled mixtures. purified FXIIa, fluorogenic substrate. 62,000 tested, 0.2% active. AID 684. inhibition, % at 5 µM;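 note: 0% = enzyme without compound and 100% = no enzyme blank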
HePTP inh: blocks human HePTP tyrosine phosphatase; recombinant HePTP phosphatase activity, OD absorbance; inhibition, % at 20 µM; 110,000 tested, 0.64% active; AID 521; in the data active = inhibition above about 50%;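 note: plate controls were vehicle for no effect and reference inhibitor for full effect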
D1 mod: D1 dopamine receptor (human) allosteric modulation; P21728; HEK293 D1, CRE-luciferase, dopamine EC30 potentiation; actives deviate in either direction; B-score at 10 µM; 58,000 tested, 5.9% active; AID 641;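 active = luminescence count or its row- and column-corrected plate score outside the 99.7% band of the plate's sample wells, on either side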
Target sequence (P21728 whole entry, looked up): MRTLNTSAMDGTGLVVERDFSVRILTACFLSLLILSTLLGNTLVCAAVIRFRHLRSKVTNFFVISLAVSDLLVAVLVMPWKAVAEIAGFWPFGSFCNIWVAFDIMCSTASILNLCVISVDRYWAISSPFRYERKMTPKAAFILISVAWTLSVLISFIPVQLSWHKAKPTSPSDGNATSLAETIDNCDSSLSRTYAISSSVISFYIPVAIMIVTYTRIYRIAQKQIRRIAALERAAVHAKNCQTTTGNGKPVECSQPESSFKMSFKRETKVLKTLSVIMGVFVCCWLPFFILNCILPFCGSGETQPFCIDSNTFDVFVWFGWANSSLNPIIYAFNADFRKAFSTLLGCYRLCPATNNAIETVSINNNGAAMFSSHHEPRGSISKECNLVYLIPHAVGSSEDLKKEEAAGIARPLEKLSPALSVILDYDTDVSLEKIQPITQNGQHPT
TNAP act DEA: human TNAP activation, intermediate phosphate acceptor; P05186; activation factor at 20 µM; purified TNAP, CDP-star luminescence, 100 mM DEA, 30 min; hits give high values; scale: 0 levamisole-inhibited, 1 vehicle-only enzyme; 64,000 tested, under 10 active; AID 813;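 active = activation factor of at least 2 at 20 µM, relative to controls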
Calb biofilm kill: kills Candida albicans biofilms | 85,000 tested, 0.14% active | AID 834 | C. albicans biofilm + clotrimazole, Alamar Blue | inhibition, % at 6 µM;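 active = inhibition above 20%; inactive = inhibition below 20%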;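 note: preformed 24 hr biofilms exposed to compound for 48 hr; 0% = biofilm without compound and 100% = blank killed by clotrimazole plus chlorhexidine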
FXIa inh mix: factor XIa (human) inhibition, mixture screen; P03951; purified FXIa, fluorogenic substrate, pooled mixtures; inhibition, % at 5 µM; 62,000 tested, 0.19% active; AID 680;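 note: each value is inhibition by a whole ten-compound pool holding the compound; 0% = enzyme with no mixture and 100% = wells lacking enzyme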
Numbers without * were called inactive; x = no result given. The sample as a whole holds a higher share of hits than the screen did. Cut-off read from the data, not from the text of the source, unless noted: active = inhibition above about 20% (passing the limit was not always enough); inactive = the rest.

SMILES	FXIIa mix inh	HePTP inh	D1 mod	TNAP act DEA	Calb biofilm kill	FXIa inh mix
CCCCC(=O)Nc1cc(NC(=O)CCCC)cc(C(=O)O)c1	-6	14	-4.2*	0.9	6	3
CC(=O)c1c(C)oc(C)c1CSCc1ccc(C(=O)O)o1	-1	24	-8.1*	0.9	6	-13
CCOc1ccc(-c2nnn(CC(=O)Nc3cccc(OC)c3)n2)cc1OCC	2	-10	13*	0.9	13	8
O=C(Nc1ccc2c(c1)OCCO2)C1c2ccccc2Oc2ccccc21	x	3	x	x	x	x
O=C(c1cc(-c2cccc(O)c2)on1)N1CCCCC1	7	-4	-4.8*	0.9	2	4
O=C1OC(c2ccc(Cl)cc2)=C/C1=C\c1ccco1	x	51*	x	x	x	x
C=CCc1ccccc1OCCOc1c(I)cc(/C=N/n2cnnc2)cc1OC	x	-12	x	x	x	x
CCc1ccc(NC(=O)C(=O)NCCc2ccc(F)cc2)cc1	x	-16	x	x	x	x
O=C1/C(=C/c2ccc(Cl)cc2)SC(=S)N1CCS(=O)(=O)O	x	10	x	x	x	x
CCCc1ccc(-c2ccc(F)c(N)c2)nc1	-13	6	-7.4*	1	6	5
CCOC(=O)c1ccc2nc(NC(=O)c3ccco3)sc2c1	x	x	-4.8*	x	1	x
O=C1NC(=O)N(c2ccc(Cl)cc2)C(=O)/C1=C/c1ccc(I)o1	x	96*	x	x	x	x
c1ccc(OCCOCCN2CCOCC2)cc1	x	x	x	x	63*	x
COc1ccc(Nc2ncc3c(n2)CC(c2ccccc2)CC3=O)cc1 (stereo unspecified)	11	-5	9.8*	0.9	-4	-1
COCCNC(=O)CSc1nc2cc(OC)c(OC)cc2c(=O)n1Cc1ccc(OC)cc1	9	1	1.1	0.9	5	4
CCOC(=O)CNC(=O)CSc1ncnc2c1cnn2-c1ccc(C)cc1	-3	8	-3.3	0.9	4	6
N#Cc1c(N)sc(=S)c2c1CCCCC2	x	-3	x	0.9	5	x
CN1C(=O)C2(NN=C(c3ccccc3)S2)c2ccccc21 (stereo unspecified)	x	11	x	x	x	x
COc1ccc(C2Nc3ccccc3C(=O)N2c2ccccc2)cc1COc1ccc(NC(C)=O)cc1 (stereo unspecified)	x	-10	x	x	x	x
CC(=O)NC1=NC(=O)/C(=C\c2ccc(-c3ccc(C(=O)O)cc3)o2)S1	x	104*	x	x	x	x
COc1ccc(C2=Nn3c(nnc3C3CCCCC3)SC2)cc1OC	x	x	x	x	2	x
Cc1cc([N+](=O)[O-])ccc1-c1ccc(C(=O)Nc2ccc3oc(-c4ccccc4)nc3c2)o1	x	6	x	x	x	x
O=C(CSc1nc2ccc([N+](=O)[O-])cc2s1)Nc1ccc2ccccc2c1	x	-15	x	x	x	x
Cc1ccccc1/C=N/N1CCN(Cc2ccc(Cl)cc2)CC1	x	105*	x	x	x	x
c1cncc(CN2CCN(Cc3ccc4ccccc4c3)CC2)c1	x	-12	x	x	x	x
SMILES	FXIIa mix inh	HePTP inh	D1 mod	TNAP act DEA	Calb biofilm kill	FXIa inh mix
O=C(c1cc(-c2ccc(F)cc2)on1)N1CCCC1	2	-1	-3.6*	1	x	-3
Cc1nc2sc3c(NCc4ccco4)ncnc3c2c2c1COC(C)(C)C2	x	1	x	0.8	x	x
CCc1ccccc1NC(=O)/C(=C/c1ccco1)c1ccccc1	x	x	x	x	67*	x
CCOC(=O)c1c(NC(=O)c2ccco2)sc2c1CCC(CC)C2 (stereo unspecified)	x	10	x	x	x	x
CCc1nnc(NC(=O)c2ccc(OC)cc2OC)s1	-2	9	-4.8*	0.9	x	32
Cc1nc2cc(-c3ccc(F)cc3)nn2c(C)c1Cl	x	2	x	x	x	x
COC(=O)C1=C(C)N(c2ccc(Cl)cc2)C(=O)/C1=C\c1ccc(O)c(OC)c1	x	-8	x	x	x	x
C=CCc1cccc2cc(C(=O)Nc3ccc(S(=O)(=O)Nc4nnc(CC)s4)cc3)c(=O)oc12	x	103*	x	x	x	x
C=C(C)CSc1nc2c(c(=O)[nH]c(=O)n2C)n1Cc1ccccc1	4	9	11*	0.9	x	7
NC(=O)C(Cc1ccccc1)N1CC(=O)NC(=O)C1 (stereo unspecified)	x	-20	x	x	x	x
O=C(COc1ccc(Br)cc1)Nc1nc2ccccc2s1	x	3	x	x	x	x
CCN(CC)c1ccc(/C=N/N2C(=O)c3ccccc3C2=O)cc1	x	102*	x	x	x	x
CCOc1ccc(N2C(=O)CC(N3CCC(O)CC3)C2=O)cc1 (stereo unspecified)	x	-7	x	x	x	x
COC(=O)c1oc2ccccc2c1NC(=O)CN1CCCC1	1	3	13*	0.9	7	0
COc1cccc(-c2cc(C(=O)N3CCCCC3C)no2)c1 (stereo unspecified)	7	5	-1.4	0.9	7	4
O=C(NC(Nc1ccccc1F)C(=O)c1ccccc1)c1ccco1 (stereo unspecified)	x	-14	x	x	x	x
COc1ccc(-c2[nH]ncc2Oc2ccccc2OC)c(O)c1	9	3	-0.39	1.2	2	8
COC(=O)N1CC(c2ccccc2)CC1=O (stereo unspecified)	1	1	0.077	0.9	6	13
O=C(OCc1nnc(-c2ccccc2)o1)c1ccc2c(c1)OCO2	15	6	0.2	0.9	0	3
Cc1nc2oc3c(NCc4ccccc4)ncnc3c2c2c1COC(C)(C)C2	-3	1	8.5*	0.9	3	-8
c1ccc(-c2nc3cnccn3c2Nc2ccc3c(c2)OCCO3)cc1	-1	9	0.56	0.9	x	7
CCOc1ccc(-c2nc(C#N)c(N3CCCCCC3)o2)cc1	1	3	0.33	0.8	21*	-5
Cc1ccc(/C=C2\C(=O)NC(=S)N(c3ccc(Br)cc3)C2=O)o1	x	33	x	x	x	x
O=C(NCc1ccco1)c1cccc2ccccc12	5	-8	-0.052	0.9	-1	-1
COc1ccc(-c2cc(C(=O)N3CCN(C)CC3)c3ccccc3n2)cc1OC	x	0	x	x	x	x
SMILES	FXIIa mix inh	HePTP inh	D1 mod	TNAP act DEA	Calb biofilm kill	FXIa inh mix
Cc1cc(C(=O)NCc2cc(C)n(C)n2)sc1-c1ccccc1	1	4	-3.2*	0.9	7	18
CC1(C)Cc2c(sc(NC(=O)C3(c4ccccc4)CCCC3)c2C#N)CO1	x	106*	x	x	x	x
O=C1NC(=S)N(c2ccccc2F)C(=O)/C1=C/c1ccc(OCc2cccc(C(=O)O)c2)cc1	x	102*	x	x	x	x
Cc1c(C(=O)NCCc2ccccc2)oc2ccc(S(=O)(=O)N3CCC4(CC3)OCCO4)cc12	-1	12	x	0.9	-6	9
Cc1ccc(NC(=O)/C=C/c2ccc(Cl)cc2)c([N+](=O)[O-])c1	x	-5	x	x	x	x
CCOC(=O)c1sc(NC(=O)CSc2nnc(-c3ccco3)n2CC)c(C(=O)OCC)c1C	-8	10	0.016	0.7	x	-4
CCC1CCc2c(sc(NC(=O)Cc3ccccc3)c2C(=O)OC)C1 (stereo unspecified)	x	0	x	x	x	x
Cc1sc2nc(SCC(=O)NCc3ccco3)n(C)c(=O)c2c1C	-4	7	-2.6*	0.9	6	5
CCCCn1c(SCC(=O)O)nc2ccccc21	-20	4	-1.7	0.9	9	3
O=C(NCc1ccccc1)c1ccc(C(=O)N(C2CCCCC2)C2CCCCC2)cc1	x	x	x	x	76*	x
Ic1ccc(-c2nc(-c3ccccn3)no2)cc1	x	4	x	x	x	x
O=C(O)CCN1C(=O)/C(=C2\C(=O)N(Cc3ccccc3Cl)c3ccccc32)SC1=S	x	102*	x	x	x	x
